From PubChem BioAssay AID720511 (Broad Institute, 2013)
In all, about 350,000 compounds went through this assay and about 1,300 (0.37%) were called active. The sample holds actives, similar compounds and a random draw of the others, so the mix is not that of the screen.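 How the source made its calls: active means mean added fluorescence quench of at least 8% versus neutral control, with both replicates also reaching 8%; inconclusive means only one of the mean or replicate conditions met; inactive means mean below 8% and not both replicates reaching 8%.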

Assay: F508del CFTR correction, initial screen, CFBE line, single point (AID 720511);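 further: cells transiently co-express mutant CFTR-F508del with the halide-sensitive YFP; corrector assay measuring rescue of mutant channel to the surface after 24 h compound exposure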
Conditions: CFBE cells, YFP halide quenching, at 7.58 µM, stronger effect = higher value, % fluorescence drop versus neutral controls, stimulated with forskolin plus potentiator P3

**Q.** With `Cc1ccc(S(=O)(=O)Nc2ccc3c(c2)C(=O)N([C@@H](C)CO)C[C@@H](C)[C@H](CN(C)Cc2ccncc2)O3)cc1` as the molecule, how does the activity (quench increase) read?
**A.** -0.494% (inactive)

**Q.** With `C[C@@H]1CCCCO[C@H](CN(C)Cc2ccc(Cl)c(Cl)c2)[C@@H](C)CN([C@@H](C)CO)C(=O)c2cc(NC(=O)Nc3ccccc3)ccc2O1` as the molecule, how does the activity (quench increase) read?
**A.** 0.025% (inactive)

**Q.** Which activity (quench increase) does the source give for `COc1ccc(CNC(=O)COC(=O)c2ccc(C)c(S(=O)(=O)N3CCOCC3)c2)cc1OC` here?
**A.** -3.23% (inactive)

**Q.** Which activity (quench increase) does the source give for `Cc1ccc(C(=O)OCC(=O)N2CC(C)CC(C)C2)cc1S(=O)(=O)N1CCCCC1` (configuration not stated) here?
**A.** 0.347% (inactive)

**Q.** With `Cc1ccc(C(=O)OCC(=O)NCc2cc(C)c(O)c(C)c2)cc1S(=O)(=O)N1CCCCC1` as the molecule, how does the activity (quench increase) read?
**A.** 9.62% (active)

**Q.** For `Cc1cc(C)c(C#N)c(Nc2cccc(Br)c2)n1`, which activity (quench increase) is on record?
**A.** -5.44% (inactive)

**Q.** For `Cc1cc(Nc2ccc(Br)cc2)nc2ccccc12`, which activity (quench increase) is on record?
**A.** 10.3% (active)

**Q.** For `C[C@H]1CN([C@@H](C)CO)C(=O)c2ccccc2-c2ccccc2CO[C@@H]1CN(C)C(=O)CCN(C)C`, which activity (quench increase) is on record?
**A.** -0.09% (inactive)

**Q.** Which activity (quench increase) does the source give for `O=C(Nc1ccc(F)cc1)N[C@H]1CC[C@H](CCn2cc(C3(O)CCCC3)nn2)O[C@@H]1CO` here?
**A.** 0.048% (inactive)

**Q.** With `Cc1nc(/N=C(\N)NC(=O)NC2CCCCC2)nc2ccccc12` as the molecule, how does the activity (quench increase) read?
**A.** 12.3% (active)

**Q.** For `O=C(NNC(=O)C(O)c1ccccc1)NC1CCCCC1` (configuration not stated), which activity (quench increase) is on record?
**A.** -1.37% (inactive)

**Q.** For `CC(C)c1cc(C(=O)NC2CCCCCC2)c2ccccc2n1`, which activity (quench increase) is on record?
**A.** 0.503% (inactive)

**Q.** Which activity (quench increase) does the source give for `CNC[C@H]1OCCCC[C@@H](C)Oc2ccc(NC(=O)Cc3ccccc3)cc2C(=O)N([C@H](C)CO)C[C@@H]1C` here?
**A.** -0.325% (inactive)

**Q.** For `CCCNC(=O)N(C)C[C@@H]1Oc2ncc(-c3cccc(C#N)c3)cc2C(=O)N([C@@H](C)CO)C[C@@H]1C`, which activity (quench increase) is on record?
**A.** 0.957% (inactive)

**Q.** Which activity (quench increase) does the source give for `O=C(c1cnccn1)N1CC[C@@H]2[C@H](CO)Nc3ccc(-c4cccc(F)c4)cc3[C@@H]21` here?
**A.** 2.08% (inactive)

**Q.** With `CCOC(=O)C1CCCN(C(=O)c2ccc(C)c(F)c2)CC1` (configuration not stated) as the molecule, how does the activity (quench increase) read?
**A.** 0.23% (inactive)

**Q.** With `CCNC(=O)C1CCCN(C(=O)c2ccc(OC)cc2OC)CC1` (configuration not stated) as the molecule, how does the activity (quench increase) read?
**A.** -1.31% (inactive)

**Q.** For `CCNC(=O)C1CCCN(C(=O)c2cc(F)ccc2C)CC1` (configuration not stated), which activity (quench increase) is on record?
**A.** 10% (active)

**Q.** For `CCCNC(=O)N1[C@H](CO)[C@@H]2c3ccccc3N(C(=O)C3CCOCC3)C[C@@H]21`, which activity (quench increase) is on record?
**A.** 2.24% (inactive)

**Q.** For `COc1ccc(NC(=O)N(C)C[C@@H]2OCCCC[C@@H](C)Oc3ccc(NS(=O)(=O)c4cn(C)cn4)cc3C(=O)N([C@@H](C)CO)C[C@H]2C)cc1`, which activity (quench increase) is on record?
**A.** 0.433% (inactive)

**Q.** Which activity (quench increase) does the source give for `CC(C)(C)c1cc(C(=O)NN)n(Cc2ccc(Cl)cc2Cl)n1` here?
**A.** 8.63% (active)

**Q.** With `CC(C)(C)NC(=O)NC(=O)COC(=O)Cc1ccc(Cl)cc1Cl` as the molecule, how does the activity (quench increase) read?
**A.** 1.27% (inactive)

**Q.** With `Cn1cc(C(=O)c2ccc(Cl)cc2Cl)cc1C(=O)NN` as the molecule, how does the activity (quench increase) read?
**A.** -2.38% (inactive)

**Q.** Which activity (quench increase) does the source give for `C[C@H]1CN([C@@H](C)CO)C(=O)c2cc(C#CC(C)(C)O)cnc2O[C@H]1CN(C)C(=O)CC1CC1` here?
**A.** 0.266% (inactive)

**Q.** For `C[C@H](CO)N1C[C@H](C)[C@@H](CN(C)C(=O)C2CC2)Oc2ncc(-c3cccc(C#N)c3)cc2C1=O`, which activity (quench increase) is on record?
**A.** 0.111% (inactive)

**Q.** For `CCCN1[C@H](C(=O)N2CCOCC2)[C@@H](CO)[C@@H]2Cn3c(ccc(/C=C/c4ccccc4)c3=O)[C@@H]21`, which activity (quench increase) is on record?
**A.** 9.23% (active)

**Q.** With `COc1ccc(NC(=O)Nc2ccc3c(c2)[C@H]2C[C@H](CC(=O)NC4CCCC4)O[C@H](CO)[C@H]2O3)cc1` as the molecule, how does the activity (quench increase) read?
**A.** 2.1% (inactive)

**Q.** With `Cc1noc(C)c1S(=O)(=O)N(C)C[C@H]1Oc2c(NC(=O)c3cnccn3)cccc2C(=O)N([C@H](C)CO)C[C@H]1C` as the molecule, how does the activity (quench increase) read?
**A.** -0.706% (inactive)

**Q.** With `CN(CC(=O)Nc1ccc(Cl)cc1)C(=O)CNC(=O)c1ccc2ccccc2c1` as the molecule, how does the activity (quench increase) read?
**A.** -7.73% (inactive)

**Q.** With `COc1cccc(S(=O)(=O)N[C@H]2C=C[C@@H](CC(=O)NCc3ccc(F)cc3)O[C@@H]2CO)c1` as the molecule, how does the activity (quench increase) read?
**A.** -1.9% (inactive)

**Q.** Which activity (quench increase) does the source give for `COc1ccc(-c2cn(CC[C@@H]3CC[C@@H](NS(=O)(=O)c4ccccc4C)[C@H](CO)O3)nn2)cc1` here?
**A.** 2.94% (inactive)

**Q.** Which activity (quench increase) does the source give for `C/C=C/c1cnc2c(c1)C(=O)N([C@@H](C)CO)C[C@@H](C)[C@@H](CN(C)S(=O)(=O)c1ccccc1F)O2` here?
**A.** -0.914% (inactive)

**Q.** Which activity (quench increase) does the source give for `Cc1cccc(C(=O)NCC(=O)OCC(=O)N(C)CC(=O)Nc2ccccc2Cl)c1` here?
**A.** 16.8% (active)

**Q.** For `CN1C(=O)c2cccc3c(N)ccc(c23)C1=O`, which activity (quench increase) is on record?
**A.** 23.7% (active)

**Q.** For `COc1cc(OC)cc(C(=O)N[C@H](C(=O)NNC(=O)c2ccc(Br)cc2)C(C)C)c1`, which activity (quench increase) is on record?
**A.** -1.77% (inactive)

**Q.** For `CCS(=O)(=O)Nc1ccc2c(c1)C(=O)N(C)[C@H]1CC[C@@H](CC(=O)Nc3ccccc3)O[C@H]1CO2`, which activity (quench increase) is on record?
**A.** -3.46% (inactive)

**Q.** With `CCOC(=O)c1c(NC(=O)CN2C(=O)NC3(CCC(C)CC3)C2=O)sc(C)c1CC` (configuration not stated) as the molecule, how does the activity (quench increase) read?
**A.** 8.23% (active)

**Q.** With `C[C@@H]1CCCCO[C@H](CN(C)C(=O)Nc2ccc3c(c2)OCO3)[C@@H](C)CN([C@@H](C)CO)C(=O)c2cc(NC(=O)CCC(F)(F)F)ccc2O1` as the molecule, how does the activity (quench increase) read?
**A.** 2.41% (inactive)

**Q.** With `C#Cc1cc(N2CCN(C(=O)c3ccoc3)CC2)n2nc(-c3cccc(Cl)c3)cc2n1` as the molecule, how does the activity (quench increase) read?
**A.** 8.96% (active)

**Q.** Which activity (quench increase) does the source give for `COc1ccccc1CCNC(=O)C(=O)NCCC1CCCCN1S(=O)(=O)c1cccs1` (configuration not stated) here?
**A.** 0.824% (inactive)

**Q.** Which activity (quench increase) does the source give for `Cc1ccc(S(=O)(=O)Nc2ccc3c(c2)C(=O)N([C@@H](C)CO)C[C@@H](C)[C@H](CN(C)Cc2ccc(C(=O)O)cc2)O3)cc1` here?
**A.** 5.34% (inactive)

**Q.** For `CS(=O)(=O)Nc1ccc2c(c1)[C@H]1C[C@H](CC(=O)NCc3ccc(Oc4ccccc4)cc3)O[C@H](CO)[C@H]1O2`, which activity (quench increase) is on record?
**A.** 4.1% (inactive)

**Q.** With `C[C@H](CO)N1C[C@H](C)[C@H](CN(C)S(=O)(=O)c2ccc(Cl)cc2)Oc2c(NS(C)(=O)=O)cccc2C1=O` as the molecule, how does the activity (quench increase) read?
**A.** 1.05% (inactive)

**Q.** For `COc1ccc(-c2c(C)cc3oc(=O)cc(-c4ccccc4)c3c2C)cc1F`, which activity (quench increase) is on record?
**A.** 3.75% (inactive)

**Q.** With `O=C(C[C@@H]1C=C[C@@H](NS(=O)(=O)c2ccccc2)[C@@H](CO)O1)NCc1ccccc1F` as the molecule, how does the activity (quench increase) read?
**A.** -1.3% (inactive)

**Q.** Which activity (quench increase) does the source give for `CCC(=O)c1ccc(OCC(=O)OCC(=O)NC2CCCCCC2)cc1` here?
**A.** 5.07% (inactive)

**Q.** Which activity (quench increase) does the source give for `CO[C@H]1CN(C)C(=O)c2cc(NC(C)=O)ccc2OC[C@H](C)N(C(=O)C2CC2)C[C@H]1C` here?
**A.** 4.09% (inactive)
